Hit rate of the full screen: of about 420,000 compounds, about 50,000 (12%) were called active. Roughly 26% stayed inconclusive and do not appear here. Calls come from the whole dose curve; as a rule, active = well fitted inhibition curve with a large enough effect; inconclusive = small, poorly fitted or top-dose-only effect; inactive = flat fitted curve, though single readings scatter. This excerpt belongs to a sample that is enriched for actives.
Assay: qHTS for Inhibitors of human tyrosyl-DNA phosphodiesterase 1 (TDP1): qHTS in cells in presence of CPT; note: nearly all actives have a fitted effect of over 55% in size
Conditions: chicken DT40 Tdp1-/-;hTDP1 cells + 20 nM CPT, ATP luminescence, 48 h; series mostly up to 46.2 µM; activity change, negative = growth inhibition: at the top concentration
Outline: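 Cell growth measured by CellTiter-Glo luminescence after a minimum 48 h, 37 C compound exposure with 20 nM CPT in Tdp1-knockout DT40 cells stably expressing hTDP1, seeded 400/well; qHTS titration format.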
% is set by controls: 0 for no effect and ±100 for the full control effect; potency is the fitted concentration of half-maximal effect.

Row | SMILES | activity change, negative = growth inhibition | Potency
1 | O=C(NC1CCCC1)C1c2ccccc2OCC(=O)N1Cc1ccccc1 (configuration not stated) | -18.2% (inactive) | –
2 | Cc1nc(COc2cc3oc(=O)cc(C)c3cc2Cl)cs1 | 2.52% (inactive) | –
3 | CCC(=O)Nc1nnc(S(=O)(=O)N(CC(C)C)c2ccccc2)s1 | 1.07% (inactive) | –
4 | CCOC(=O)N1CCC(NC(=O)Cn2cc3c(n2)CCCCC3)CC1 | -15.7% (inactive) | –
5 | Cc1ccc(NC2CCCN(C(=O)CCC3(C)CC3)C2)cc1C (configuration not stated) | -24.4% (inactive) | –
6 | CC(C)c1nc2ccc(C(=O)O)cc2[nH]1 | 20.3% (inactive) | –
7 | Cc1ccc(/C(N)=N/OC(=O)COc2ccc(Cl)c(C)c2)cc1 | -12.5% (inactive) | –
8 | COc1cc(OC)c(OC)cc1/C=N/Nc1ncnc2c1[nH]c1ccc(C)cc12 | -13.9% (inactive) | –
9 | CC(C)CN(C(=O)Cn1c(=O)cnc2ccccc21)C1CCS(=O)(=O)C1 (configuration not stated) | 0.278% (inactive) | –
10 | COc1ccc(-c2nnc(SC(C)C#N)o2)cc1 (configuration not stated) | -9.97% (inactive) | –
11 | CN(C)N1C(N)=C(C#N)C(c2ccc(Br)cc2)C2=C1CCCC2=O (configuration not stated) | 5.39% (inactive) | –
12 | Cn1cccc1C(=O)OCC(=O)c1ccc(Br)s1 | 2.4% (inactive) | –
13 | CCOc1ccccc1C(=O)NCC(c1ccc(N(C)C)cc1)N1CCCC1 (configuration not stated) | – | 20.6 µM (active)
14 | C/C(=N\NC(=O)c1cccnc1)c1ccc(-n2ccnc2)cc1 | 6.18% (inactive) | –
15 | CCC(CC)NC(=O)CSc1nnc(-c2c[nH]c3ccccc23)o1 | -16.9% (inactive) | –
16 | CCCN1CCN(CCCNC(=O)c2cnn(-c3ccc(C)cc3)c2-n2cccc2)CC1 | -24% (inactive) | –
17 | O=S(=O)(Nc1cc(Cl)ccc1N1CCOCC1)c1ccccc1Cl | – | inactive
18 | Cc1ccc(C(=O)NNC(=O)OC(C)(C)C)c(Cl)c1 | 14.3% (inactive) | –
19 | Cc1nccn1-c1ccc(NC(=O)[C@H]2O[C@@H](n3ccc(=O)[nH]c3=O)[C@H](O)[C@@H]2O)cc1 | -11.3% (inactive) | –
20 | Cn1c(N)c(C(=O)COC(=O)C23CC4CC(CC(C4)C2)C3)c(=O)n(C)c1=O | -23.7% (inactive) | –
21 | COCCCN1C(=O)C(=O)/C(=C(/O)c2ccc(S(=O)(=O)N3CCOCC3)cc2)C1c1ccc(F)cc1 (configuration not stated) | -34% (inactive) | –
22 | COc1ccc(NC(=O)Cn2ncn3c(cc4ccccc43)c2=O)c(OC)c1OC | 18.6% (inactive) | –
23 | Cc1ccc(Cl)cc1NC(=O)CCC(=O)N1CC(C)Sc2ccccc21 (configuration not stated) | – | 23.1 µM (active)
24 | COc1ccc(C)cc1N(CC(=O)NC(C)c1ccccc1)S(C)(=O)=O (configuration not stated) | 6.36% (inactive) | –
25 | O=C(OCCOCn1cc(Br)c(=O)[nH]c1=O)c1ccccc1 | -4.36% (inactive) | –
26 | O=C(OCC(=O)N1CCN(C(=O)c2ccco2)CC1)c1cccc(O)c1 | 10.2% (inactive) | –

Row | SMILES | activity change, negative = growth inhibition | Potency
27 | CC(C)CC(O)C1CCN(C(=O)CCc2nnc(-c3ccc4c(c3)OCO4)o2)CC1 (configuration not stated) | -6.86% (inactive) | –
28 | O=C(CN1CCC(NC(=O)C2CC2)CC1)Nc1ccccc1[N+](=O)[O-] | -6.93% (inactive) | –
29 | Cc1nc2ccccc2c(=O)n1-c1ccc(NS(=O)(=O)c2ccc(F)cc2F)cc1 | -12.3% (inactive) | –
30 | CC1(C)CC(=O)C=C(c2ccc(Cl)c(C(F)(F)F)c2)C1 | -27.7% (inactive) | –
31 | CCc1ccc(C(=O)NN=C2CCCCCC2)s1 | 3.08% (inactive) | –
32 | CCOc1ccc(NC(=O)C(=O)NCCc2csc3nc(-c4ccccc4F)nn23)cc1 | -6.96% (inactive) | –
33 | CC(=O)Nc1ccc(S(=O)(=O)Nc2ccc(N3CCCCC3)cc2)cc1 | – | 4.61 µM (active)
34 | FC(F)(F)c1cccc(N/N=C/c2ccccc2)c1 | -29.8% (inactive) | –
35 | Cc1c(NS(=O)(=O)c2ccc(Cl)cc2)c(=O)n(-c2ccccc2)n1C | -2.45% (inactive) | –
36 | CC(=O)Nc1ccc(NC(=O)CN2C(=O)COc3ccc(S(=O)(=O)N4CCCCC4)cc32)cc1 | 1.6% (inactive) | –
37 | COc1ccc(-c2cnc3c(c2)C(=O)N([C@H](C)CO)C[C@@H](C)[C@H](CN(C)Cc2ccccc2)O3)cc1 | – | 14.6 µM (active)
38 | CCCCc1nc(NCc2ccccc2)c(C#N)c2c1CCCC2 | -4.51% (inactive) | –
39 | ClC1(Cl)CC1CSc1ncn[nH]1 (configuration not stated) | 11% (inactive) | –
40 | CCC(CC)C(=O)N1CCN(c2cccc(C)c2C)CC1 | – | 14.6 µM (active)
41 | CSCCC(NC(=O)COc1ccccc1)C(=O)N1CCN(c2cccc(C(F)(F)F)c2)CC1 (configuration not stated) | – | 16.4 µM (active)
42 | CC(C)=CCN1CCN(Cc2ccc(Oc3ncccn3)cc2)CC1CCO (configuration not stated) | -0.653% (inactive) | –
43 | CCCc1nc(N2CCN(C)CC2)c2sc(=S)n(-c3ccccc3)c2n1 | – | 18.4 µM (active)
44 | CCCn1c(=S)[nH]c2ccc(C(F)(F)F)cc21 | 4.89% (inactive) | –
45 | CN(C)c1ccc(/C=C/c2sc3ccccc3[n+]2CCCCBr)cc1 | – | 0.316 µM (active)
46 | Cc1ccc(/C=C(\C#N)C(=O)Nc2cccc3ncccc23)o1 | – | 16.4 µM (active)
47 | COc1ccccc1C(=O)OCC(=O)Nc1cccc(S(=O)(=O)NC2=NCCCCC2)c1 | -3.79% (inactive) | –
48 | O=C(NC1CCN(Cc2ccccc2)CC1)c1c(F)cccc1F | -5.75% (inactive) | –
49 | COc1cc(C(=O)NCCOC(=O)c2cccc(N(C)C)c2)cc(OC)c1OC | 7.13% (inactive) | –
50 | CCOC(=O)Cc1ccc(NC(=O)Nc2c[nH]c(=O)[nH]c2=O)cc1 | -22% (inactive) | –
51 | CCOc1ccc(C(CC(=O)O)NC(=O)COc2ccccc2)cc1 (configuration not stated) | -2.55% (inactive) | –
52 | COc1cccc2[nH]c(C(=O)NCCc3ccccc3)cc12 | -1.97% (inactive) | –
